This is a sample that favours compounds with a hit; in the whole collection about 4.1% have one here.
hcDAF12 agonist = H. contortus DAF-12 activation, primary screen; HEK293 hcDAF-12 lit1-tk-luc reporter, luminescence; 0% DMSO, 100% Δ7-dafachronic acid; activation, % at 6.8 µM; actives 1.4% (n = 370,000); AID 652067;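 active means activation above the mean of all tested compounds plus 3 SD, cut at about 5.5% in these data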
DAX1 inh-1 = inhibits human nuclear receptor DAX1. P51843. HEK293 Gal4-DAX1 luciferase reporter, luminescence. inhibition, % at 6.75 µM. actives 0.99% (n = 340,000);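 active means inhibition above the mean over all tested compounds plus 3 SD, cut at about 4.2% in these data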;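 further: inhibition shows as a rise in luminescence from relieved DAX1 repression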
Target sequence (P51843 207-470 limits assumed): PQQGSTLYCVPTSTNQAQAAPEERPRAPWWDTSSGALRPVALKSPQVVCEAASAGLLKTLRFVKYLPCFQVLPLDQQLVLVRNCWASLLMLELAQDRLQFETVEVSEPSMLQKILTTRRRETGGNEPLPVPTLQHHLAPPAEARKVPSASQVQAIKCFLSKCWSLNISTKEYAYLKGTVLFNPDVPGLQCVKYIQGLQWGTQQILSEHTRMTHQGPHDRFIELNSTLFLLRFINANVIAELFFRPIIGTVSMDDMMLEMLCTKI
ssDAF12 agonist = activators of S. stercoralis DAF-12 nuclear receptor. HEK293 ssDAF-12/GRIP1 lit1-tk-luc reporter, luminescence; % of 3 µM dafachronic acid response. activation, % at 6.8 µM. actives 1% (n = 370,000). AID 652126;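 active means activation above the mean over all tested compounds plus 3 SD, cut at about 0.9% in these data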
DAX1 inh-2 = inhibitors of DAX1 repression of SF-1 activated StAR promoter | actives 1.1% (n = 370,000) | AID 652010 | HEK293T StAR-luciferase reporter, SF-1/DAX-1 repression relief | inhibition, % at 6.8 µM;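 active means inhibition above the mean over all tested compounds plus 3 SD, cut at about 3.6% in these data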;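 further: higher inhibition means more luminescence from relief of DAX-1 repression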
hgDAF-12 ag = activates the H. glycines DAF-12 receptor ligand-binding domain. HEK293 GAL4-hgDAF12 UAS-luciferase reporter, agonist luminescence; normalized to butyrate control. actives 1.8% (n = 370,000). activation, % at 6.8 µM;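 active means activation above a cutoff set at the mean of all screened compounds plus 3 SD, cut at about 10% in these data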
LXR ag = LXR-beta agonism as hcDAF-12 counter-screen | HEK293 Gal4-LXR tk-luc reporter, luminescence, 24 h; normalized: DMSO 0%, positive control 100% | activation, % at 6.8 µM | shares compounds with hcDAF12 agonist | 3,400 tested, under 10 active;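 active means mean percent activation of the reporter above a cutoff set as the average over tested compounds plus their standard deviation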
hcDAF12 ag = hcDAF-12 agonism, confirmation assay; actives 61% (n = 3,400); AID 743032; shares compounds with hcDAF12 agonist; activation, % at 6.8 µM; HEK293 hcDAF-12 lit1-tk-luc reporter, luminescence; % of Δ7-dafachronic acid response;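 active means mean activation across triplicate tests above the threshold derived from the earlier primary screen, cut at about 5.5% in these data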
Each line names hits and unclear results; the compound was inactive in the other large screens (follow-up assays come after a bar, where shown); ! = a repeat was not active.

CN[C@H]1C[C@H]2c3[nH]c4ccccc4c3CCN2C(=O)[C@H]1[C@H](C)O	hcDAF12 agonist 8.1 | LXR ag inactive | hcDAF12 ag inactive
O=c1c(=Nc2ccccc2O)c(=O)c2ccccc12	hcDAF12 agonist 8.3 | LXR ag inactive | hcDAF12 ag inactive
Cc1ccccc1NC(=O)c1onc2c1CCCC2	none
Cc1ccc(NC(=O)c2sc3nc(C)cc(C)c3c2N)cc1	hcDAF12 agonist 7.8, hgDAF-12 ag 12 | LXR ag inactive | hcDAF12 ag 9.3
CCO/N=C(\N)c1[nH]ncc1Br	none
O=C(N/N=C/c1cc2ccccc2[nH]1)c1ccccc1Cl	hcDAF12 agonist 6.6 | LXR ag inactive | hcDAF12 ag inactive
O=C(CCNC(=O)C1CCN(S(=O)(=O)c2ccccc2)CC1)NCc1ccccc1Cl	none
Clc1ccc(/C=N/Nc2nnc(Cl)c3ccccc23)cc1	hcDAF12 agonist 7.0, ssDAF12 agonist 1.6 | LXR ag inactive | hcDAF12 ag 8.7
O=C(CCCOc1ccccc1)N1CCN(c2ccccn2)CC1	hcDAF12 agonist 10 | LXR ag inactive | hcDAF12 ag 6.4
CNC(=O)CSc1ncnc2c1cnn2-c1ccccc1	hcDAF12 agonist 7.4 | LXR ag inactive | hcDAF12 ag inactive
CCc1ccc(C(=O)NNC(=O)OC)cc1	none
COC(=O)c1cccc(Nc2cc(C)n(-c3cccc(C(=O)OC)c3)c(=O)c2)c1	none (no result: DAX1 inh-1)
CCOc1cc(/C=N/NC(=O)C2CCCC2)ccc1OC(C)C	none
CC(OC(=O)c1cc(=O)[nH]c2ccccc12)C(=O)NC1CCCC1 (configuration not stated)	none
Nc1[nH]c(C(=O)c2ccccc2)c(-c2ccc(Br)cc2)c1C(=O)NCCCN1CCOCC1	none (no result: DAX1 inh-1, DAX1 inh-2)
COc1ccc2nc3oc(C(=O)N4CCC(C(N)=O)CC4)cc3cc2c1	none
Cc1ccc2[nH]c(=O)c(CN(Cc3ccccc3)Cc3nnnn3C3CCCC3)cc2c1	hcDAF12 agonist 13.7, ssDAF12 agonist 2.5 | LXR ag inactive | hcDAF12 ag inactive
O=C(NC1CCCCC1)c1ccc2c(c1)OCO2	hcDAF12 agonist 8.3 | LXR ag inactive | hcDAF12 ag inactive
Cc1ccc(S(=O)(=O)CCC(=O)OCc2ccccc2F)cc1	none
Cc1cc(=O)[nH]c(N/N=C/c2c[nH]c3ccccc23)n1	hcDAF12 agonist 7.2 | LXR ag inactive | hcDAF12 ag inactive
O=C(Nc1cc(S(=O)(=O)N2CCOCC2)ccc1N1CCOCC1)c1cn2ccccc2n1	none
Cc1cccc(/C=c2\s/c(=C\C(=O)C(C)(C)C)[nH]c2=O)c1	none
Cc1ccc(-n2nnc(-c3cnc4ccccc4c3)n2)cc1	hcDAF12 agonist 9.9, DAX1 inh-1 5.1, ssDAF12 agonist 1.6 | LXR ag inactive | hcDAF12 ag 14
O=c1[nH][nH]c2c1[C@@H](c1ccc(F)cc1)O[C@H](CCc1ccccc1)C2	none (no result: DAX1 inh-1)
S=C(Nc1cccc(Br)c1)OC1CCC12CCC(c1ccccc1)CC2 (configuration not stated)	none (no result: DAX1 inh-1)
Cc1ccc(CONC(=O)c2ccc(Cl)cc2)cc1	none
O=C(Nc1ccsc1C(=O)O)c1cccc(Oc2ccccc2)c1	hcDAF12 agonist 7.8, hgDAF-12 ag 13 | LXR ag inactive | hcDAF12 ag 7.3
Cc1ccc(-c2nc(NCCCN(C)C)c3ccccc3n2)cc1	hcDAF12 agonist 8.3, hgDAF-12 ag 11 | LXR ag inactive | hcDAF12 ag 11
CCOC(=O)Cc1csc(NS(=O)(=O)c2cccc([N+](=O)[O-])c2)n1	none
O=C(O)c1ccc2c(=O)n3c(nc2c1)/C(=C/c1ccc(C(F)(F)F)cc1)CC3	hcDAF12 agonist 7.0 | LXR ag inactive | hcDAF12 ag inactive
CCn1c(SCC(=O)c2ccccc2)nc2ccccc2c1=O	none
CC(C)c1ccc2c(c1)C1Cc3ccccc3C1N2 (configuration not stated)	hcDAF12 agonist 7.8 | LXR ag inactive | hcDAF12 ag inactive
C/C(=N\Nc1nc2c(s1)CCCC2)c1ccccc1	hcDAF12 agonist 7.4, ssDAF12 agonist 1.4 | LXR ag inactive | hcDAF12 ag 11
Cc1ccc(-n2nnc(-c3nccn3C)n2)cc1	hcDAF12 agonist 6.9 | LXR ag inactive | hcDAF12 ag 7.3
CN1c2ccc(-c3cccc(F)c3)cc2[C@H]2[C@H](CCN2S(=O)(=O)c2cccc(F)c2)[C@H]1CO	none (no result: DAX1 inh-1)
CC(C)CN1CCN(C(=O)CCc2nnc(Cc3c[nH]c4ccccc34)o2)[C@@H](C)C1=O	hcDAF12 agonist 7.0 | LXR ag inactive | hcDAF12 ag inactive
CCCc1cc2c(=O)c(-c3nc4ccccc4s3)c(COCC(=O)O)oc2cc1O	hcDAF12 agonist 6.8, ssDAF12 agonist 0.9 | LXR ag inactive | hcDAF12 ag 7.7
COC(=O)[C@]12C[C@H](CC(=O)NCc3cccc(C(F)(F)F)c3)C(=O)N(Cc3ccc(Cl)cc3Cl)C1=C[C@H](C(C)C)O[C@@H]2C1CC1	none (no result: DAX1 inh-1)
CCOC(=O)[C@@]12CN(C(=O)OC(C)(C)C)CC=C1N(Cc1ccc(OC)cc1)C(=O)[C@H]2CC(=O)NCCC(C)C	none (no result: DAX1 inh-1)
COc1cccc2c1C(=O)c1c(O)c3c(c(O)c1C2=O)C[C@@](O)(C(=O)CO)C[C@@H]3OC1CC(N)C(O)C(C)O1 (some centres not stated)	hcDAF12 agonist 11, ssDAF12 agonist 7.3 | LXR ag inactive | hcDAF12 ag inactive
COc1cc(OC)cc(-c2nc3cc(C)ccc3o2)c1	hcDAF12 agonist 17, ssDAF12 agonist 2.3, DAX1 inh-2 3.8 | LXR ag inactive | hcDAF12 ag 13
O=C(Nc1ccc2cccnc2c1)c1ccc(Br)cc1	hcDAF12 agonist 8.6 | LXR ag inactive | hcDAF12 ag 7.0
CCOC(=O)c1sc(=NC(=O)c2ccc(Cl)s2)n(C)c1C	hcDAF12 agonist 6.7 | LXR ag inactive | hcDAF12 ag 15
C#CCNC(=O)C[C@H]1C[C@@]2(C(=O)OC)C(=C[C@H](COCc3ccccc3)O[C@@H]2C)N(Cc2ccco2)C1=O	none (no result: DAX1 inh-1)
c1ccc(-c2nnc(-c3ccccn3)s2)nc1	hcDAF12 agonist 9.6, ssDAF12 agonist 1.0, hgDAF-12 ag 13 | LXR ag inactive | hcDAF12 ag 14
CC(=O)Nc1c(NCC(C)C)c2ccccc2oc1=O	none
O=c1c2ccccc2nnn1CSc1nnnn1-c1ccc(O)cc1	none
O=C(Nc1ccccn1)c1onc2c1CCCC2	hcDAF12 agonist 8.0 | LXR ag inactive | hcDAF12 ag 5.8
Cc1ccc2c(c1)sc(=NC(=O)c1cccs1)n2C	hcDAF12 agonist 7.9, ssDAF12 agonist 1.6, hgDAF-12 ag 15 | LXR ag inactive | hcDAF12 ag 23
CCCOc1ccc(OCCSc2ncccn2)cc1	hcDAF12 agonist 6.8 | LXR ag inactive | hcDAF12 ag inactive

Source: PubChem (The Scripps Research Institute Molecular Screening Center)
